# From PubChem BioAssay
# Most compounds without a hit are left out; they make up all but 11% or so of the library.
# VP16 counter = Gal4-VP16 reporter inhibition counter-screen; Drosophila S2 Gal4-VP16 UAS-luciferase, luminescence, 20 h; Potency, µM (highest dose often 53.6 µM), for inactives: top-dose activity, negative = inhibition, hits mostly inhibitors; 3.5% of 310,000 active;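 note: Gal4-VP16 expression switched on by copper sulfate through the metallothionein promoter; potency is the fitted concentration of half-maximal effect; % is set by controls: 0 for no effect and ±100 for the full control effect; nearly all actives have a fitted effect of over 50% in size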
# MCF10A rerep = DNA re-replication induction in MCF 10a cells | MCF 10A DNA re-replication, Hoechst nuclear intensity, 48 h | 2.9% of 350,000 active | Potency, µM (titrated, usually from 46.1 µM), for the others: at the top dose activity, positive = re-replication, most hits filed as activators; note: potency is the fitted concentration of half-maximal effect; % of control where 0% means no effect; nearly all actives have a fitted effect of over 50% in size
# RORg inh = ROR gamma (mouse) transcription inhibition | Drosophila S2 Gal4-RORgamma UAS-luciferase reporter, 20 h | 5.4% of 310,000 active | AID 2551 | Potency, µM (top dose mostly 53.6 µM), inactives show at the top dose activity change, negative = inhibition, hits mostly inhibitors | P51450; note: potency is the fitted concentration of half-maximal effect; % is set by controls: 0 for no effect and ±100 for the full control effect; nearly all actives have a fitted effect of over 60% in size
# Target sequence (P51450 whole entry, looked up, the tested form may be a part): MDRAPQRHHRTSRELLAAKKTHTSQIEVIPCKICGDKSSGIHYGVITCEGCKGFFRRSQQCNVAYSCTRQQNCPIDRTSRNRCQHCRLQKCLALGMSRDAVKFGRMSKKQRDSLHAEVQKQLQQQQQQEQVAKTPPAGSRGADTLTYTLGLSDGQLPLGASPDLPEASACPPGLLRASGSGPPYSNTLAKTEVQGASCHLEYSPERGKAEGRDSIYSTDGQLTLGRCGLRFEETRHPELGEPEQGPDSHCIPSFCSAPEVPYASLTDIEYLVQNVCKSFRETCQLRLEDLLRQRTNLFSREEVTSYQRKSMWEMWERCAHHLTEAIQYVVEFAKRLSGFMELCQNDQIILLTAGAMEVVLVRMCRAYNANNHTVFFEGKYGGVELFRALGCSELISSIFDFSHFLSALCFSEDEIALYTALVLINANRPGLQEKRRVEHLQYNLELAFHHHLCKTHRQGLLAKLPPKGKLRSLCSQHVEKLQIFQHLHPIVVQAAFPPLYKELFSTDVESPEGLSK
#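 In this cell-based reporter format, copper sulfate (700 uM final) drives Gal4–ROR gamma fusion expression from a metallothionein promoter in Drosophila Schneider cells; compounds preincubated 1 hr, reporter read after 20 hr at ambient temperature.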
# SW480 rerep = DNA re-replication induction in SW480 cells; SW480 DNA re-replication, Hoechst DNA content imaging, 48 h; Potency, µM (doses to about 46.1 µM), without a hit: at the top dose re-replication activation, hits mostly activators; 1.8% of 340,000 active; note: potency is the fitted concentration of half-maximal effect; % of control where 0% means no effect; nearly all actives have a fitted effect of over 55% in size
#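 250 cells/well; 23 nL cpd via pin tool; 48 hr, 37 C, 5% CO2; Hoechst 40 min; imager read of total nuclear intensity, ex 405/em 500-530 nm.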
# IL-1B inflam inh = blocks inflammasome-driven IL-1 beta release; THP-1 LPS/ATP IL-1B secretion, AlphaLISA, 16 h; active compounds read low; activity change, % at 57.5 µM; 4.7% of 360,000 active; in the data active = activity change below about -50%; inconclusive = mostly about -30% to -49%; note: % is set by controls: 0 for no effect and ±100 for the full control effect
#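 Secreted IL-1B measured by AlphaLISA bead assay after 16 h compound exposure of THP-1 cells; compounds (final up to 57.5 uM) added 1 h before LPS (250 ng/mL) and ATP (1.25 mM) stimulation; lower signal means less secretion.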
# Active calls of the source: *; ? = inconclusive; . = no result given; [ ] = dose if it differs, or a comment. Unless noted, calls come from the whole dose curve; as a rule, active = well fitted curve in the direction sought with a large enough effect; inconclusive = small, poorly fitted or top-dose-only effect, or another doubt; inactive = no such curve, though single readings can be large; an effect the other way counts as inactive or inconclusive.
SMILES,VP16 counter,MCF10A rerep,RORg inh,SW480 rerep,IL-1B inflam inh
COc1ccc(OC)c(S(=O)(=O)NC(=O)C2(C)CCN2C(=O)Cc2ccccc2)c1 (stereo not given),.,.,.,.,13
S=C(NCc1ccncc1)NC1CCCCC1,-5%,2%,3%,-33%,5
COc1ccc(CN(C)C(=O)C23CC4CC(CC(C4)C2)C3)c(OC)c1,-13%,13µM*,-19%,?,4
COc1ccc(-n2nc3c(c2NC(=O)CCl)CSC3)cc1,?,4%,-43%,?,-107*
CCC(OC(=O)C(NC(=O)c1ccccc1)c1ccccc1)C(=O)Nc1cc(C)on1 (stereo not given),3%,5.8µM*,-11%,?,18
OCc1cccc(-c2cnc3c(Nc4cccc(OC(F)(F)C(F)F)c4)nccn23)c1,.,.,.,.,-16
CCOc1ccc(NC(=O)Nc2cc(C(C)C)c(O)cc2C)cc1,2%,10%,33%,2%,-3
COc1ccc(C2(c3ccc(OC)cc3)NC(=O)N(CC(=O)NC3CCS(=O)(=O)C3)C2=O)cc1 (stereo not given),.,-4%,.,-20%,-2
CCOc1ccc(/C=N/Nc2ccccc2)cc1,-10%,-2%,25%,16%,23
CCN(CC)c1ccc(NC(=O)Cn2cc3c(n2)CCC(C)C3)c(C)c1 (stereo not given),11µM*,2%,-54%,0%,16
CCn1c(-c2ccc(-c3ccccc3)cc2)c[nH]c1=S,1.6µM*,?,1.8µM*,12%,0
CCS(=O)(=O)N1Cc2ccccc2CC1C(=O)Nc1nc2ccc(C)cc2s1 (stereo not given),?,9%,1.3µM*,-215%,0
Cc1ccc(S(=O)(=O)NC2=C(N3CCN(Cc4ccccc4)CC3)C(=O)c3ccccc3C2=O)cc1,9%,6%,1%,1%,-11
COc1ccc(N2C(=S)NC(C)(C)CC2(C)c2ccc(OC(C)=O)cc2OC(C)=O)cc1 (stereo not given),?,2%,10µM*,-1%,7
Cc1ccccc1OCCn1cc(C=O)c2ccccc21,?,?,?,-1%,-53*
CCS(=O)c1ccccc1C(=O)OCC(=O)N1CCC(c2ccccc2)=N1 (stereo not given),.,12%,.,-41%,?
COc1ccc(NC(=O)CCNC(=O)c2ccco2)cc1Cl,-1%,-16%,-1%,-18%,-7
CC(NC(=O)c1ccc(Cl)c(Cl)c1)c1ccc(-c2ccccc2)cc1 (stereo not given),-11%,2%,-7%,-2%,-6
CCOc1nc(C)ccc1-c1noc(-c2ccccn2)n1,3%,-8%,24%,-9%,-51*
CSc1ccc(CNC(=O)Cc2ccc(NC(=O)C3=C(C)OCCS3)cc2)cc1,-21%,?,?,1%,23
C=C[C@]1(C)Cc2occ(C)c2C[C@H]1C(=C)C(=O)O,-24%,.,-36%,.,.
COc1ccccc1-c1cc(-c2ccccc2)nc(SC(C(N)=O)c2ccccc2)c1C#N (stereo not given),?,?,11µM*,9.2µM*,15
COc1ccc(CNc2cc(C)nc3ncnn23)c(OC)c1,11µM*,?,-23%,-1%,2
O=C(CSCc1c(F)cccc1Cl)NCCc1ccccc1,28%,15%,7%,-1%,-4
CC(=O)c1cccc(NCC(=O)N2CCN(S(=O)(=O)c3ccccc3)CC2)c1,.,3%,.,-32%,8
SMILES,VP16 counter,MCF10A rerep,RORg inh,SW480 rerep,IL-1B inflam inh
CCN1C(=O)c2cccc3c(S(=O)(=O)N4CCCC4C(=O)O)ccc1c23 (stereo not given),-5%,-14%,-17%,18µM*,2
COc1ccc(NS(=O)(=O)c2cccc(C(=O)NCc3ccccc3CN3CCCC3)c2)cc1,.,?,.,30%,-26
Cc1occc1-c1nc(-c2ccccn2)no1,?,?,13µM*,0%,1
CCCCCCOC1(c2ccccc2)OC(=O)c2ccccc21 (stereo not given),-7%,12%,-14%,-4%,-5
CN1CCN(C(=S)NC(=O)c2ccccc2Br)CC1,11µM*,-1%,7.1µM*,0%,-9
CC(C)C[C@@H](CN1CCC[C@@H]1CN1C(=O)C(=O)NC[C@@H]1Cc1ccccc1)N1C[C@H](Cc2ccc(O)cc2)N(CC2CCCCC2)C(=O)C1=O,.,0%,.,-2%,-75*
O=C(O)c1cccc(N2C(=O)C=CC2=O)c1,.,.,.,.,0
Cc1ccccc1CNC(=O)CN(c1ccccc1Cl)S(C)(=O)=O,2%,5%,29%,5%,0
Clc1cccc(-c2nc(NCCCN3CCOCC3)c3ccccc3n2)c1,?,-1%,?,16%,?
Cc1ccc2nc(C3CCCN(C(=S)Nc4ccccc4C)C3)[nH]c2c1 (stereo not given),?,21%,?,2%,-2
CCOc1ccc2c(c1)[N+](C)(C)C(C)(C)C=C2C,-1%,14%,39%,-1%,-55*
O=C(Nc1nc(-c2ccccn2)cs1)c1ccccc1-n1cnnn1,-14%,?,5µM*,?,185
COc1cc(/C=C2/SC(=O)NC2=O)ccc1Oc1ccc([N+](=O)[O-])cc1[N+](=O)[O-],-3%,?,-28%,13µM*,?
CCn1c2ccccc2c2cc(Nc3cc(C)nc4ncnn34)ccc21,?,?,20µM*,?,115
COc1ccc(C)c2sc(N(CCCN(C)C)C(=O)c3ccc(S(=O)(=O)N4CCc5ccccc5C4)cc3)nc12,.,16µM*,.,?,-96*
CC(C)(C)N1C(=O)c2ccccc2NC(=O)C1C(=O)NCCc1ccccc1F (stereo not given),.,.,.,.,18
CCC(CC)COC(=O)C(C#N)c1nc2ccccc2nc1N1CCN(CC)CC1 (stereo not given),-29%,?,?,?,-60*
Cc1ccc(S(=O)(=O)N[C@H]2COC(=O)[C@@H](C)COC(=O)[C@H](C)NC(=O)C/C=C\[C@H]2C)cc1,6%[10 µM],.,0%[10 µM],.,.
CCN(CC)C(=O)C1=C(C)N(CCCN2CCCC2=O)C(=O)C(CC(=O)NCCCN(C)C)C1 (stereo not given),.,.,.,.,12
C=CCN(CC=C)S(=O)(=O)c1ccc(C(=O)Nc2nnc(CSC)o2)cc1,2.8µM*,?,0.56µM*,6%,35
CN(C)N=Nc1nc2c(c(=O)n(C)c(=O)n2C)n1CC1CO1 (stereo not given),-21%,16µM*,15%,16µM*,13
O=C(C[C@@H]1CC[C@H](NC(=O)Cc2ccccn2)[C@@H](CO)O1)NCCc1ccccc1,.,.,.,.,-2
COc1ccc(CNC(=O)COC(=O)c2ccccc2OCC(=O)Nc2ccc(SC(F)F)cc2)cc1,0%,-10%,-16%,10µM*,-2
CCN(CC)CCCC(C)n1c(-c2ccccc2)nc2c(N(CCOC)CCOC)nc(C)nc21 (stereo not given),-8%,.,-22%,.,.
Cc1ccc(-c2nn(-c3ccc(F)cc3)cc2C(=O)N2CCN(C3CCS(=O)(=O)C3)CC2)cc1 (stereo not given),.,0%,.,-1%,-10
